# According to PubChem BioAssay (NCATS):
# Where “and” joins values, the source holds several entries; their conditions need not be identical. Equal entries are not always repeated. Records with an inconclusive call do not appear. For some assays here: Entries with a potency or affinity are not part of this list. Calls of active or inactive are those of the source.
# Assays:
# [1] = qHTS Assay for Identifying Gametocytocidal Compounds (AID 743244; active = well fitted curve in the direction sought with a large enough effect; an effect the other way counts as inactive or inconclusive;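 note: % is set by controls: 0 for no effect and ±100 for the full control effect; actives lower the fluorescent signal which means gametocytes are killed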); conditions: P. falciparum 3D7 stage III-V gametocytes, alamarBlue, 72 h; max response: stronger effect = lower value
# Method in brief: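 Viability read-out was resazurin reduction (alamarBlue, 24 h) measured at Ex 525/Em 598 nm. Beforehand, late-stage (III-V) 3D7 P. falciparum gametocytes at 20,000 cells/well were incubated with compound 72 h at 37C under 5% CO2.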
# [2] = qHTS profiling of the MIPE4 collection as inhibitors of Plasmodium falciparum (3D7) proliferation (AID 743344; call rule not given here;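 note: scaled between DMSO vehicle wells and 0.29 µM artemisinin as full inhibition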); conditions: P. falciparum 3D7 in erythrocytes, SYBR Green DNA fluorescence, 72 h; at 28.5 µM (top of the series) unless noted
# Method in brief: (§1)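 Erythrocytes infected with P. falciparum (0.3% parasitemia, 2.5% hematocrit) incubated with compounds 72 h at 37 C, 5% CO2. Lysis with saponin/Triton buffer containing SYBR Green I, overnight at room temperature in the dark; DNA fluorescence (485/535 nm) normalised to 0.29 uM artemisinin and DMSO.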
# [3] = qHTS profiling of the MIPE4 collection as inhibitors of Plasmodium falciparum (DD2) proliferation (AID 743345; call rule not given here); conditions: P. falciparum Dd2 in erythrocytes, SYBR Green DNA, 72 h; at 28.5 µM (top of the series) unless noted
# Method in brief: as §1
# [4] = qHTS profiling of the MIPE4 collection as inhibitors of Plasmodium falciparum (DD2) proliferation (Rep 2) (AID 743346; call rule not given here); conditions: P. falciparum Dd2 in erythrocytes, SYBR Green DNA, 72 h; at 28.5 µM (top of the series) unless noted
# Method in brief: as §1
# [5] = qHTS profiling of the MIPE4 collection as inhibitors of Plasmodium falciparum (HB3) proliferation (AID 743347; call rule not given here;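 note: plate controls were DMSO vehicle wells for no effect and artemisinin wells for full effect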); conditions: P. falciparum HB3 in erythrocytes, SYBR Green DNA, 72 h; at 28.5 µM (top of the series) unless noted
# Method in brief: as §1
# [6] = Ebola virus entry assay, green fluorescence channel
# [7] = qHTS assay for small molecule agonists of the antioxidant response element (ARE) signaling pathway measured by Nrf2-dependant transcriptional activity (AID 720636; active = well fitted curve in the direction sought with a large enough effect in the repeat runs; an effect the other way counts as inactive or inconclusive;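 note: HepG2 cells with an ARE-driven luciferase reporter; % of control where 0% means no effect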)
# Method in brief: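 HepG2 ARE-luc reporter line, 1% dialyzed FBS; 6 hr attachment at 37 C, compound pinned in, 16 hr at 37 C/5% CO2; ONE-Glo, 30 min RT, luminescence read.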
# [8] = qHTS assay for small molecule agonists of the antioxidant response element (ARE) signaling pathway measured by Nrf2-dependant transcriptional activity - cell viability counter screen (AID 720653; active = well fitted curve in the direction sought with a large enough effect in the repeat runs; an effect the other way counts as inactive or inconclusive; note: % is set by controls: 0 for no effect and ±100 for the full control effect); conditions: ARE-bla HepG2 viability, CellTiter-Glo ATP luminescence, 16 h; stronger effect = lower value
# Method in brief: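 ARE-bla HepG2 cells (2,000/well) rested 5 hrs at 37C/5% CO2, then exposed to compounds in DMSO for 16 hrs. Viability was read in the same wells as intracellular ATP by luminescence, 30 min at room temperature after reagent addition.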
# [9] = qHTS assay for cell viability of HEK293 cells (AID 743288; active = well fitted curve in the direction sought with a large enough effect; an effect the other way counts as inactive or inconclusive; note: % is set by controls: 0 for no effect and ±100 for the full control effect; nearly all actives have a fitted effect of over 50% in size); conditions: ATP luminescence (CellTiter-Glo), 18 h, stronger effect = lower value
# Method in brief: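 Parental HEK293 cells were seeded at 2,000 cells/well, rested at least 5 h at 37 C, then exposed to compounds in DMSO for 18 h at 37 C. Viability was read as ATP-dependent luciferase luminescence after 30 min at room temperature.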
# [10] = Ebola virus entry assay, ratio channel
# [11] = Ebola virus entry assay, blue channel fluorescence
# [12] = Ebola virus entry assay, green fluorescence channel; remark: listed apart in the source
# [13] = Ebola virus entry assay, ratio channel readout
# Throughout, for efficacy: 0% is about no effect.
compound,measurement,setting,value
CC(=O)CC(c1ccccc1)c1c(O)c2ccccc2oc1=O (stereo unspecified),max response,[1],17.5% (inactive) and 36.1% (inactive)
same,"parasite growth, % of DMSO control",[2],71.1%
same,"parasite growth remaining, % of DMSO control (lower = more inhibition)",[3],93.4%
same,"parasite growth, % of control (lower = inhibition)",[4],69.5%
same,"growth, % of control",[5],84.4%
same,efficacy,[6],-35.3% (inactive)
COC(=O)C(Cl)C(=O)OC,max response,[1],-5.17% (inactive)
same,efficacy,[6],18.5% (inactive)
CC(=O)OCC1=C(C(=O)O)N2C(=O)[C@@H](N)[C@H]2SC1,max response,[1],-3.04% (inactive)
same,efficacy,[6],11.9% (inactive)
CCCCCCC(=O)CCCCCC/C=C/C[C@@H](O)[C@H](O)[C@@](N)(CO)C(=O)O,max response,[1],-3.38% (inactive) and -2.5% (inactive)
same,efficacy,[6],-11.6% (inactive)
O=C1c2ccccc2C(=O)C1C(=O)C(c1ccccc1)c1ccccc1,outcome,[7],inactive
same,max response,[8],-16.2% (inactive)
same,max response,[1],4.31% (inactive)
same,max response,[9],-28.7% (inactive)
same,efficacy,[6],-17.4% (inactive)
C[C@]12CC[C@H]3[C@@H](CC[C@@]45O[C@H]4C(O)=C(C#N)C[C@]35C)[C@H]1CC[C@H]2O,"parasite growth, % of DMSO control",[2],70.4%
same,"parasite growth remaining, % of DMSO control (lower = more inhibition)",[3],70.8%
same,"parasite growth, % of control (lower = inhibition)",[4],55.7%
same,"growth, % of control",[5],90.1%
same,efficacy,[6],26.8% (inactive)
same,outcome,[10],inactive
O=C1c2ccccc2C(=O)c2ccccc21,max response,[8],-5.47% (inactive)
same,max response,[1],-6.63% (inactive)
same,max response,[9],-16.3% (inactive)
same,efficacy,[6],11.2% (inactive)
COP(=S)(OC)Oc1ccc(S(=O)(=O)N(C)C)cc1,max response,[1],17.5% (inactive)
same,efficacy,[6],-33.6% (inactive)
same,outcome,[10],inactive
COC(=O)[C@@H](N)CCCN/C(N)=N/[N+](=O)[O-],max response,[1],-0.272% (inactive)
same,efficacy,[6],-11.3% (inactive)
same,outcome,[10],inactive
C=C1C(=C/C=C2\CCC[C@]3(C)[C@@H]([C@H](C)CCCC(C)(C)O)CC[C@@H]23)C[C@@H](O)C[C@@H]1O,outcome,[11],inactive
same,outcome,[12],inactive
same,outcome,[13],inactive
C[C@@H]1[C@H](O)[C@@H](C)/C=C/C=C\C=C\C=C\C=C\C=C\C=C\[C@H](O[C@@H]2O[C@H](C)[C@@H](O)[C@H](N)[C@@H]2O)C[C@@H]2O[C@](O)(C[C@@H](O)C[C@@H](O)[C@H](O)CC[C@@H](O)C[C@@H](O)CC(=O)O[C@H]1C)C[C@H](O)[C@H]2C(=O)O (stereo in doubt),outcome,[11],inactive
same,outcome,[12],inactive
same,outcome,[13],inactive
CCC[C@@]1(CCc2ccccc2)CC(O)=C([C@H](CC)c2cccc(NS(=O)(=O)c3ccc(C(F)(F)F)cn3)c2)C(=O)O1,outcome,[11],inactive
same,outcome,[12],inactive
same,outcome,[13],inactive
C#CCC(Cc1cnc2nc(N)nc(N)c2n1)c1ccc(C(=O)N[C@@H](CCC(=O)O)C(=O)O)cc1 (stereo partly specified),outcome,[11],inactive
same,outcome,[12],inactive
same,outcome,[13],inactive
CSCC[C@H](NC(=O)[C@H](Cc1ccc(OS(=O)(=O)O)cc1)NC(=O)[C@@H](N)CC(=O)O)C(=O)NCC(=O)N[C@@H](Cc1c[nH]c2ccccc12)C(=O)N[C@@H](CCSC)C(=O)N[C@@H](CC(=O)O)C(=O)N[C@@H](Cc1ccccc1)C(N)=O,outcome,[11],inactive
same,outcome,[12],inactive
Cc1nnc(C(C)C)n1C1C[C@H]2CC[C@@H](C1)N2CC[C@H](NC(=O)C1CCC(F)(F)CC1)c1ccccc1 (stereo partly specified),outcome,[11],inactive
same,outcome,[12],inactive
same,outcome,[13],inactive
CCCCC[C@H](O)/C=C/[C@@H]1[C@H]2C/C(=C/CCCC(=O)O)O[C@H]2C[C@H]1O,outcome,[11],inactive
same,outcome,[12],inactive
same,outcome,[13],inactive
C=CC(N)CCC(=O)O (stereo unspecified),outcome,[11],inactive
same,outcome,[12],inactive
same,outcome,[13],inactive
CC[C@H]1OC(=O)[C@H](C)[C@@H](O[C@H]2C[C@@](C)(OC)[C@@H](O)[C@H](C)O2)C(C)[C@@H](O[C@@H]2O[C@H](C)C[C@H](N(C)C)[C@@H]2O)[C@](C)(OC)C[C@@H](C)C(=O)[C@H](C)[C@@H](O)[C@]1(C)O (stereo partly specified),AC50,[11],7.94 µM (active)
same,outcome,[12],inactive
same,AC50,[13],7.95 µM (active)
CC(C)(C)NC(=O)[C@@H]1C[C@@H]2CCCC[C@@H]2CN1C[C@@H](O)[C@H](Cc1ccccc1)NC(=O)[C@H](CC(N)=O)NC(=O)c1ccc2ccccc2n1,outcome,[11],inactive
same,outcome,[12],inactive
same,outcome,[13],inactive
C=CC[C@@H]1C=C(C)C[C@H](C)C[C@H](OC)[C@H]2O[C@@](O)(C(=O)C(=O)N3CCCC[C@H]3C(=O)O[C@H](C(C)=C[C@@H]3CC[C@H](O)[C@H](OC)C3)[C@@H](C)[C@@H](O)CC1=O)[C@@H](C)C[C@@H]2OC,outcome,[11],inactive
same,outcome,[12],inactive
same,outcome,[13],inactive
CNNCc1ccc(C(=O)NC(C)C)cc1,outcome,[11],inactive
same,outcome,[12],inactive
same,outcome,[13],inactive
CC(CCc1ccccc1)NCC(O)c1ccc(O)c(C(N)=O)c1 (stereo unspecified),outcome,[11],inactive
same,outcome,[12],inactive
same,outcome,[13],inactive
CCN(CC)C(=O)[C@]1(c2ccccc2)C[C@@H]1CN,outcome,[11],inactive
same,outcome,[12],inactive
same,outcome,[13],inactive
CCN1C(=O)NC(c2ccccc2)C1=O (stereo unspecified),outcome,[11],inactive
same,outcome,[12],inactive
same,outcome,[13],inactive
CC(C)[C@H]1C(=O)N2CCC[C@H]2[C@]2(O)O[C@](NC(=O)[C@@H]3C[C@@H]4c5cccc6[nH]cc(c56)C[C@H]4N(C)C3)(C(C)C)C(=O)N12,outcome,[11],inactive
same,outcome,[12],inactive
same,outcome,[13],inactive
Cc1noc(NS(=O)(=O)c2ccc(N)cc2)c1C,outcome,[11],inactive
same,outcome,[12],inactive
same,outcome,[13],inactive
CN/C(=C\[N+](=O)[O-])NCCSCc1csc(CN(C)C)n1,outcome,[11],inactive
same,outcome,[12],inactive
same,outcome,[13],inactive
